Experimental findings from PubChem BioAssay AID652067 (The Scripps Research Institute Molecular Screening Center, 2013) are described below.

Out of some 370,000 compounds screened, about 5,400 (1.5%) were called active. The sample as a whole holds a higher share of actives than the screen did. Values without a mark were called inactive.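 Rule for the calls: active = activation above the mean of all tested compounds plus 3 SD (cut at about 5.5% in these data); inactive = the rest.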

The test deals with DAF-12 nuclear receptor (Haemonchus contortus). Kind of test: H. contortus DAF-12 nuclear receptor activators, primary screen, cell-based, luminescence, HEK293, lit1-tk-luc reporter (AID 652067).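 Note: 100% = response to 3 µM Δ7-dafachronic acid high control.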 The following applies: HEK293 hcDAF-12 lit1-tk-luc reporter, at 6.8 µM, active compounds read high, 0% DMSO, 100% Δ7-dafachronic acid.
For the compound `C=CCN=C1NC(c2ccccc2)C(C(=O)OC)=C(C)N1Cc1ccc(C(F)(F)F)cc1` (centres undefined), the activation was 0.87%.

Take `O=C(c1cc(-c2ccc(Cl)s2)nc2ccccc12)N1CCOCC1`: the activation is -1.34%.

`O=C(Nc1ccc(F)cc1)c1cc2c(s1)CCCC2`: the activation was 3.72%.

Consider `Cc1ccc(C(=O)C2CCN(CC(=O)NCCC(C)C)CC2)cc1`, for which the activation is -1.66%.

Take `CCOC(=O)c1c(C2CC2)csc1NC(=O)CSCc1c(C)noc1C`: the activation is -3.08%.

`COC(=O)c1ccc(/C=N/NC(=O)C(=O)N2CCCCCC2)cc1`: the activation is -0.19%.

As to `C=CC1=CCN(S(=O)(=O)C(C)(C)C)[C@@H]1CCO`, the activation was -0.05%.

`Cc1ccccc1NC(=O)Cn1nnc(-c2ccccc2F)n1`: the activation was 1.07%.

Consider `Cc1ccc(C(=O)NNC2=Nc3cc([N+](=O)[O-])ccc3OC2)cc1`, for which the activation is 2.34%.

`CCOCCCNC(=O)C(NC(=O)CNC(=O)c1ccccc1)c1ccc(OC)cc1` (centres undefined): the activation was 1.22%.

On to `Cc1cc(C(F)(F)F)c(C#N)c(SCC(=O)NC2CC2)n1`, for which the activation is -2.02%.

In the case of `Cc1ccc(SCCSc2ncccn2)cc1`, the activation was 7.62% (active).

In the case of `CC(C)(C)OC(=O)NCc1cc(F)ccc1/C=C/S(=O)(=O)NCCc1ccccc1`, the activation was -0.58%.

With `CCOc1ccccc1Nc1nnc(SCC(=O)Nc2cc(C)on2)s1`, the activation was -3.24%.

On to `O=C(Nc1cccn(Cc2c(Cl)cccc2Cl)c1=O)c1ccc(Cl)cc1`, for which the activation is -0.98%.

For `Cc1cccc(NC(=S)NC(=O)c2ccc(Br)o2)c1`, the activation is 6.48% (active).

With `CCCCn1c(N)c(N(CC(C)C)C(=O)c2cccc(S(=O)(=O)N3CCN(C(C)=O)CC3)c2)c(=O)[nH]c1=O`, the activation is -1.13%.

For the compound `Cn1c(NCc2cccnc2)nc2cc(-c3ccc(F)cc3)sc2c1=O`, the activation is -0.57%.

For the compound `Cc1cnc(NC(=O)c2ccc(Cl)nc2)s1`, the activation was 7.6% (active).

With `COc1cc(C(=O)Nc2ncccc2C)ccc1OCC(=O)N1CCOCC1`, the activation was -1.69%.

For the compound `CCOc1ccc2nc(C(=O)N3CCCC(C)C3)sc2c1` (centres undefined), the activation is 7.97% (active).

On to `CN(C)CCNC(=O)c1ccc(Cl)c2cc3ccccc3nc12`, for which the activation is 13.5% (active).

As for `S=C1NC(c2ccccc2)=NCN1c1ccc(Br)cc1`, the activation was -0.59%.

For `O=C(O)c1ccccc1-c1ccccc1C(=O)Nc1ccccc1Br`, the activation is 1.04%.

Regarding `Cc1ccc(C)c(NC(=O)CCS(=O)(=O)c2ccccc2)c1`, the activation is -3.65%.

`Cc1ccc(C)c(CN2CCC(CNC(=O)C3CCCN(c4ncnc5c4nc4n5CCCCC4)C3)CC2)c1` (centres undefined): the activation is -1.74%.

On to `Cc1cccc(C)c1NC(=O)C(c1cccc2ccccc12)n1c(=O)c(-c2ccco2)nc2ccccc21` (centres undefined), for which the activation was 2.42%.

On to `CN(C(=O)COc1ncnc2c1cnn2-c1ccccc1)C1CCCCC1`, for which the activation is -0.54%.

`CCCCN(C)C(=O)C1CCN(Cc2ccccn2)CC1`: the activation was -1.01%.

In the case of `Cc1cc(=O)[nH]c(SCC(=O)Nc2ccc(Cl)cc2C)n1`, the activation was -1.08%.

In the case of `O=c1c2cc([N+](=O)[O-])ccc2nc2n1CCC2`, the activation was -0.38%.

Regarding `CCN(CC)C(=O)CC[C@@H]1CC[C@]2(CCCN(S(=O)(=O)C3CCCCC3)C2)O1`, the activation is -3.16%.

Consider `Cc1ccc(SCCC(=O)NCc2ccccn2)cc1`, for which the activation was 0.97%.

`CCOC(=O)c1csc(NC(=O)C2CCCN(S(=O)(=O)c3ccc(Cl)s3)C2)n1` (centres undefined): the activation was -2.96%.

Turning to `CCCn1c(C)cc(C(=O)COC(=O)c2c(C)nn(-c3ccccc3)c2C)c1C`, the activation was -1.95%.

As for `CC1CC(C)CN(C/C=C/c2ccccc2[N+](=O)[O-])C1` (centres undefined), the activation is 6% (active).

For the compound `CN(C)CCNC(=O)c1[nH]nc2c1CCc1ccccc1-2`, the activation is 6.06% (active).

For `CCOC(=O)c1c(NC(=O)C2(C)Cc3ccccc3C(=O)O2)sc2c1CCCC2` (centres undefined), the activation was -3.38%.

On to `Cc1ccc(Cc2c(-c3ccc(Cl)cc3)nc3c4ccccc4ccn23)cc1`, for which the activation is 3.04%.

With `COc1ccc(C(=O)NCCSc2ccccc2C)cc1`, the activation was 5.88% (active).

As for `CC(=O)c1ccc(NC(=O)CSC(=S)N2CCCC2)cc1`, the activation was 4.8%.

With `CC(=O)C1=C(C)N(Cc2ccc(Cl)cc2)C(=S)NC1c1ccc(F)cc1` (centres undefined), the activation is 0.56%.

For the compound `Cc1nc2ccccc2nc(C)c1=NOCc1ccc(Cl)cc1Cl`, the activation is 6.04% (active).

`O=C(CCS(=O)(=O)c1ccccc1)Nc1ccc(Cl)c(Cl)c1`: the activation was 0.35%.

Take `O=C(NCCCn1ccnc1)c1cc(-c2ccccc2)on1`: the activation is 6.25% (active).

For the compound `CC(CCc1ccccc1)NCC(O)c1cccc([N+](=O)[O-])c1` (centres undefined), the activation is -0.61%.

On to `NC(=O)Nc1ccccc1C(=O)NCCc1ccccc1`, for which the activation is 8.5% (active).

As to `Cc1ccccc1NC(=O)N1CCCC1C(=O)NCc1ccccc1` (centres undefined), the activation is 0.56%.

`CCOc1ccc(C2c3[nH]c4ccccc4c3CCN2Cc2cccn2-c2ncccn2)cc1` (centres undefined): the activation is 1.92%.

`O=C(NCc1cccs1)C1CCCN(S(=O)(=O)c2ccc([N+](=O)[O-])cc2)C1` (centres undefined): the activation is -2.29%.

Take `COc1ccc(NCc2nnc(SCc3ccccc3)n2-c2ccc(OC)cc2)cc1`: the activation is -1.98%.

In the case of `Cc1ccnc(NC(=O)CCNS(=O)(=O)c2ccc(C)c(C)c2)c1`, the activation was 9.81% (active).

In the case of `Cn1c(=NC(=O)c2cnccn2)sc2ccccc21`, the activation was 3.28%.

Turning to `CSc1ccc(C=Nn2c(-c3ccc(F)cc3)n[nH]c2=S)cc1`, the activation was -0.55%.

With `O=C(c1cc(-c2ccc(O)cc2)on1)N1CCOCC1`, the activation was 6.07% (active).

For `O=C1CC[C@@H](COc2ccc3[nH]cc(-c4ccccc4)c3c2-c2ccccc2)N1`, the activation is -1.8%.

With `CCOC(=O)[C@]12CCCC3=C1N(CCC3)C(=O)[C@@H](CC(=O)N1CCSCC1)C2`, the activation was -2.29%.

On to `COc1ccc(C2=Nc3cc(C)ccc3OC2)cc1`, for which the activation is 12.7% (active).

On to `COc1ccnc(C(=O)N2CCC(Oc3cccnc3)CC2)c1`, for which the activation is -0.13%.

As for `CN1C(=O)/C(=C\c2cc(Br)cs2)c2ccccc21`, the activation was 6.07% (active).

On to `C[n+]1ccccc1C1CCCC/C1=N\Nc1ccc([N+](=O)[O-])cc1[N+](=O)[O-]` (centres undefined), for which the activation is 6% (active).

With `N#Cc1ccsc1NC(=O)CN1CCCCC1`, the activation is -2.18%.

For the compound `Cc1cc2nnc(SCC(=O)N3CCN(c4ccccc4)CC3)n2c(N)n1`, the activation was -2.55%.

As to `Nc1ncnc2c1ncn2[C@@H]1O[C@H](C(=O)N[C@@H](CCc2ccccc2)C(=O)NCC(=O)N2CCOCC2)[C@@H](O)[C@H]1O`, the activation is -0.25%.

Take `COc1cc2cc(CN(CCN3CCCC3)C(=O)Nc3ccccc3Cl)c(=O)[nH]c2cc1OC`: the activation was -0.2%.

For the compound `CCCCNC(=O)C[C@H]1C(=O)N(Cc2ccc(OC)cc2)C2=CCCC[C@@]21C(=O)OCC`, the activation was -4.06%.

Regarding `O=C(Nc1ncccc1O)c1ccc(C(=O)c2ccccc2)cc1`, the activation was 7.52% (active).

In the case of `Cc1ccc(S(=O)(=O)N(C)C)cc1NC(=O)C(C)OC(=O)c1ccc2ccccc2n1` (centres undefined), the activation is 0.62%.

Turning to `CN[C@H]1C[C@H]2c3cc(N4CCOCC4)ccc3CCN2C[C@H]1[C@H](C)O`, the activation is 0.66%.
